# Test results published in PubChem BioAssay (Tox21).
# Several values for one entry are separate records, joined by “and”; a condition that tells them apart may be missing. Identical values can stand only once. Results filed as inconclusive are left out. A call without a number means that no potency is given here. Activity calls are given as the source filed them. The call rests on the fitted dose curve; in most records, active means well fitted activation curve with a large enough effect in the signal ratio in the repeat runs (not every such curve was filed as active); inconclusive means weak or mixed curves, or effect the other way; inactive means no such curve, though single readings can be large or run the other way; the % refers to the signal ratio.
# Biological target: Peroxisome proliferator-activated receptor gamma (Homo sapiens) (UniProt P37231)
# Assay: qHTS assay to identify small molecule agonists of the peroxisome proliferator-activated receptor gamma (PPARg) signaling pathway (AID 743094)
# Conditions: HEK293H PPARg-UAS-bla, beta-lactamase FRET ratio, 17 h; series mostly up to 57 µM
# From the text: U.S. Tox21 Program National Center for Advancing Translational Sciences [NCATS] NIH Chemical Genomics Center [NCGC] U.S. Environmental Protection Agency [EPA] National Institutes of Environmental Health Sciences [NIEHS] National Toxicology Program [NTP] U.S. Food and Drug Administration [FDA] Tox21 Assay Overview: The peroxisome proliferator-activated receptors (PPARs) are lipid-activated transcription factors of the nuclear receptor superfamily with three distinct subtypes namely PPAR alpha, PPAR delta (also called PPAR beta) and PPAR gamma (PPARg). All these subtypes heterodimerize with Retinoid X receptor (RXR) and these heterodimers regulate transcription of various genes. PPAR-gamma receptor (glitazone receptor) is involved in the regulation of glucose and lipid metabolism. To identify the compounds that activate PPAR-gamma signaling, GeneBLAzer PPAR gamma UAS-bla HEK293H cell line (Invitrogen, Carlsbad, CA, USA) containing a beta-lactamase reporter gene under control of the control of an upstream activator sequence (UAS) stably integrated into HEK293H cells was used to screen Tox21 compound library.
# Tox21 Assay Protocol Summary: PPARg-bla cells were dispensed at 3000 cells/6uL/well in 1536-well black wall/clear bottom plates using a Multidrop Combi (Thermo Fisher Scientific, Waltham, MA) dispenser. After the assay plates were incubated at 37C and 5% CO2 for 5 h, 23 nL of compounds dissolved in DMSO, positive controls or DMSO only was transferred to the assay plate by a Pintool station (Kalypsys, San Diego, CA). The assay plates were incubated at 37C for 17 h. After 1 uL of LiveBLAzerTM B/G FRET substrate was added using a Bioraptr Flying Reagent Dispenser (FRD) workstation (Beckman Coulter, Indianapolis, IN, USA), the plates were incubated at room temperature for 1 h, and fluorescence intensity was measured by an Envision plate reader (PerkinElmer, Shelton, CT).
# Potency means the concentration at half of the fitted maximal effect.
# Sequence of Peroxisome proliferator-activated receptor gamma (Homo sapiens) (P37231 whole entry, looked up): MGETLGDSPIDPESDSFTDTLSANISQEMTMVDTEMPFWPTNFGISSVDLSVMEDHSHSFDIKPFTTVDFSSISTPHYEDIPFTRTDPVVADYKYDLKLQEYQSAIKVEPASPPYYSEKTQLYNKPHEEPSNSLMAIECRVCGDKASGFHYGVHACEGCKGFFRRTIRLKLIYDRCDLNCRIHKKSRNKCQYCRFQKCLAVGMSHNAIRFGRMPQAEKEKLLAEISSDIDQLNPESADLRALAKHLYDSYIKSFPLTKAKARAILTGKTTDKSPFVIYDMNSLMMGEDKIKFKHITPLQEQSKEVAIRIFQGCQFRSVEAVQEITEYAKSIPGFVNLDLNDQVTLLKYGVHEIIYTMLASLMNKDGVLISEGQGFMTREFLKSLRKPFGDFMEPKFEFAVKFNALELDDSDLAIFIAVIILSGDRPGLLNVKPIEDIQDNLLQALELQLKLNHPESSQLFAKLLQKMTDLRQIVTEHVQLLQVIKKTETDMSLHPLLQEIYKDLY
row,Structure (SMILES),Potency
1,Cc1ccc(OP(=O)(Oc2ccc(C)cc2)Oc2ccc(C)cc2)cc1,inactive
2,Nc1ccc(-c2ccc(N)c(N)c2)cc1N,inactive
3,CCOC(=O)C(C)OC(=O)c1cc(Oc2ccc(C(F)(F)F)cc2Cl)ccc1[N+](=O)[O-] (stereo not given),inactive
4,O=C(NC(=O)c1c(F)cccc1F)Nc1ccc(Cl)cc1,inactive
5,NNC(N)=S,inactive
6,CCCCCc1cc(O)cc(O)c1,inactive
7,c1ccc(P(c2ccccc2)c2ccccc2)cc1,inactive
8,N#Cc1cc(Br)c(O)c(Br)c1,inactive
9,c1ccc(-c2cccc(-c3ccccc3)c2)cc1,inactive
10,Nc1ccc(Cl)cc1N,inactive
11,C#C[C@]1(O)CC[C@H]2[C@@H]3CCC4=CC(=O)CC[C@]4(C)[C@H]3CC[C@@]21C,inactive
12,NNC(=S)NN,inactive
13,O=P(O)(O)CCCl,inactive
14,CCC(C)(C)c1ccc(O)cc1,inactive
15,O=[N+]([O-])c1ccc(O)c([N+](=O)[O-])c1,inactive
16,Nc1c(Cl)cc([N+](=O)[O-])cc1Cl,inactive
17,COP(=O)(OC)OC,inactive
18,CNC(=O)Oc1cccc2c1OC(C)(C)O2,inactive
19,CC(C)Oc1cc(-n2nc(C(C)(C)C)oc2=O)c(Cl)cc1Cl,inactive
20,CNC(=O)N(C)c1nnc(C(C)(C)C)s1,inactive

row,Structure (SMILES),Potency
1,CCOCN(C(=O)CCl)c1c(C)cccc1CC,inactive
2,C1=Cc2cccc3cccc1c23,inactive
3,CC(C)c1ccc(CO)cc1,inactive
4,O=c1oc2ccccc2c(O)c1C(CC(O)c1ccc(-c2ccc(Br)cc2)cc1)c1ccccc1 (stereo not given),601 nM (active) and 1.04 µM (active)
5,CC(C)C(=O)OCC(C)(C)C(OC(=O)C(C)C)C(C)C (stereo not given),inactive
6,N[C@@H](Cc1ccc(N(CCCl)CCCl)cc1)C(=O)O,inactive
7,CC(C)(OOC(C)(C)c1ccccc1)c1ccccc1,inactive
8,CC1(C)C(C=C(Cl)Cl)C1C(=O)OC(C#N)c1cccc(Oc2ccccc2)c1 (stereo not given),inactive
9,CCN(CC)C(=O)SCc1ccc(Cl)cc1,inactive
10,Cc1ccccc1[N+](=O)[O-],inactive
11,ClC1C(Cl)C(Cl)C(Cl)C(Cl)C1Cl (stereo not given),inactive
12,CCCCN(CCCC)N=O,inactive
13,Brc1ccc(Oc2cc(Br)c(Br)cc2Br)c(Br)c1,inactive
14,CCOc1cc(Oc2ccc(C(F)(F)F)cc2Cl)ccc1[N+](=O)[O-],inactive
15,CN(C)C(=O)Nc1ccc(Cl)cc1,inactive
16,Oc1cc(Cl)c(Cl)cc1Cl,inactive
17,O=P(Oc1ccccc1)(Oc1ccccc1)Oc1ccccc1,inactive
18,O=S(=O)(Oc1ccc(Cl)cc1)c1ccc(Cl)cc1,inactive
19,Nc1cccnc1,inactive
20,CCC(CC)Nc1c([N+](=O)[O-])cc(C)c(C)c1[N+](=O)[O-],inactive
